Experimental data reported in PubChem BioAssay (NCI).
Compounds without any hit were thinned out: in the full panel of roughly 83,000, 20% have a hit.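 Method: cells in 96-well plates; compound added at one concentration; 48 h incubation; percent growth measured; values under 10 scored active.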 Active and inactive are the calls of the source.

Test system: MDA-MB-468 breast
Test: NCI-60 one-dose screen, 48 h (100 = growth as untreated, 0 = no growth, -100 = all killed)
Conditions: 10 µM unless noted

Row | SMILES | growth
1 | Cn1ccc2c3c(ccc21)CC3=O | 106% (inactive)
2 | CCC1=C[C@H]2CN(CCc3c([nH]c4ccccc34)[C@@](C(=O)OC)(c3cc4c(cc3OC)N(C)[C@H]3[C@@](O)(C(=O)OC)[C@H](OC(C)=O)[C@]5(CC)[C@@H]6C[C@@H]6CN6CC[C@]43[C@@H]65)C2)C1 | 7.4% (active)
3 | c1ccc(-c2c(-c3ccccc3)[n+](Cc3ccc4ccccc4c3)c(-c3cccc4ccccc34)n2Cc2ccc3ccccc3c2)cc1 | -62.3% (active)
4 | CCCCCCCC/C=C/CCCCCCCC1=NC(C)(C)CN1c1ccccc1 | 85.7% (inactive)
5 | Cc1ccc(-c2[nH][nH]c(=O)c2-c2nc3ccccc3s2)cc1 | 98.1% (inactive)
6 | O=C(CBr)CN1C(=O)c2ccccc2C1=O | 103% (inactive)
7 | CCSc1ccc2c(c1)N(CCCN1CCN(C)CC1)c1ccccc1S2 | -3.41% (active)
8 | C#CCOc1cccc(Nc2ncnc3cc(NC(=O)C=C)ccc23)c1 | -24.9% (active)
9 | COc1cc(/C=C2\CN(S(=O)(=O)c3ccc(C)cc3)C/C(=C\c3cc(CN4CCCC4)c(O)c(OC)c3)C2=O)cc(CN2CCCC2)c1O | -11.9% (active)
10 | Cc1ccc(Cl)cc1Nc1nc(C(F)(F)F)ccc1C(=O)N/N=C/c1c(Cl)cccc1Cl | -13.1% (active)
11 | N#Cc1c(-c2ccccc2)cc(-c2ccccc2)n(CCCCCC(=O)Nc2ccccc2N)c1=O | 62.8% (inactive)
12 | O=P(O)(O)C(O)(Cc1cccnc1)P(=O)(O)O | 80.6% (inactive)
13 | CC1(c2ccc(Cl)cc2)OC(=O)CC(=O)O1 | 109% (inactive)
14 | S=C(S)OCN1CCOCC1 | 99.1% (inactive)
15 | CC(=O)Nc1cc2c(cc1Cl)Cc1cc(Cl)ccc1-2 | -50.2% (active)
16 | CC1Cc2c(Cl)ncnc2N(C)c2ccccc21 (configuration not stated) | -31.5% (active)
17 | CNC(=O)Cc1nc(-c2cccc(NS(=O)(=O)c3c(F)cccc3F)c2F)c(-c2ccnc(Nc3ccccc3)n2)s1 | 104% (inactive)
18 | O=C(CCNNC(=O)c1ccncc1)NCc1ccccc1 | 75% (inactive)
19 | CCCCOc1ccc(/C=N/Nc2cc(C)nc3ccc(Cl)cc23)cc1 | -65.9% (active)

Row | SMILES | growth
20 | O=C1/C(=C/c2ccccc2[N+](=O)[O-])COc2ccc(O)c(O)c21 | -58% (active)
21 | COc1cc(-c2nn(-c3ccc(NC(=O)c4ccc(Cl)c(Cl)c4)cc3)cc2-c2ccncc2)ccc1Cl | 78.3% (inactive)
22 | CC(=O)c1ccc2oc(=O)n(Cc3ccc(C#N)cc3)c(=O)c2c1 | 108% (inactive)
23 | O=C1C2=C(C(=O)c3c(O)ccc(O)c31)N(c1cccnc1)Cc1ccccc1O2 | -6.39% (active)
24 | C=C(C)[C@@H]1CC[C@]2(C(=O)NC(COC(=O)C(Cl)Cl)(COC(=O)C(Cl)Cl)COC(=O)C(Cl)Cl)CC[C@]3(C)[C@H](CC[C@@H]4[C@@]5(C)CC[C@H](OC(C)=O)C(C)(C)[C@@H]5CC[C@]43C)[C@@H]12 | 61.7% (inactive)
25 | Nc1nc(-c2ccccc2Cl)cc(-c2ccc(Cl)cc2Cl)n1 | 18.6% (inactive)
26 | COc1ccc(Cn2cc3c(c2-c2cc(OC)c(OC)c(OC)c2)CCc2cnoc2-3)cc1N | -10.1% (active)
27 | CN(Cc1ccccc1)c1ccc(SC#N)cc1 | 84.2% (inactive)
28 | Cc1ccc(CNc2c3ccccc3nc3ccccc23)cc1 | 7.18% (active)
29 | Cc1cc2c3ccccc3ccc2[n+]2ccccc12 | -60.6% (active)
30 | COc1ccc2c(=O)cc(C(Cl)(Cl)Cl)oc2c1 | -81.2% (active)
31 | CSc1nc2c(c(=O)n1C)C1(C(=O)N(Cc3ccccc3)c3ccccc31)c1c(nc(SC)n(C)c1=O)N2 | 86% (inactive)
32 | CCCCCCCCCCCC1=NC(C)(C)CN1C(C)(C)CO | -16% (active)
33 | Cn1cc(-c2nc(-c3cn(C)c4ncccc34)cs2)c2cc(F)ccc21 | -8.46% (active)
34 | Nc1ccc(/C=N/Nc2ccnc3c(N)cccc23)c2cccnc12 | -38.4% (active)
35 | CCC(C)[C@H](NC(=O)Nc1cc(C(F)(F)F)cc(C(F)(F)F)c1)C(=O)N[C@@H](Cc1cn(C)cn1)C(=O)OC (some centres not stated) | -74.1% [100 µM] (active)
36 | O=C(N/N=C/c1ccc(O)cc1O)c1cccc(Nc2ccnc(C(F)(F)F)c2)c1 | 43.1% (inactive)
37 | O=S(=O)(Cc1ccccc1)c1nc2ccccc2s1 | 76.8% (inactive)
38 | Cc1ccc(/C=C/C(=O)C(=O)/C=C/c2ccc(C)cc2)cc1 | 110% (inactive)

Row | SMILES | growth
39 | CNC(=O)c1c(NC(=O)c2ccc(C(C)C)cc2)sc2c(CN(C)C)c(O)ccc12 | 86.3% (inactive)
40 | COc1ccc2c(c1)C(=O)/C(=C/c1ccccn1)CC2 | 40.4% (inactive)
41 | CS(=O)(=O)c1ccc(/C=C\C(=O)O)cc1 | 93.6% (inactive)
42 | O=C1/C(=C\c2ccccc2)CN(C(=O)c2ccccc2F)C/C1=C\c1ccccc1 | -72.4% (active)
43 | CC(=O)NC(C)(C)C(=O)N1CCC[C@H]1C(=O)NC(C)(C)C(=O)N[C@@H](C)C(=O)NC(C)(C)C(=O)N[C@@H](C)C(=O)N[C@@H](CCC(N)=O)C(=O)NC(C)(C)C(=O)N[C@H](C(=O)NC(C)(C)C(=O)NCC(=O)N[C@@H](CC(C)C)C(=O)NC(C)(C)C(=O)N1CCC[C@H]1C(=O)N[C@H](C(=O)NC(C)(C)C(=O)NC(C)(C)C(=O)N[C@@H](CCC(N)=O)C(=O)N[C@@H](CCC(N)=O)C(=O)N[C@H](CO)Cc1ccccc1)C(C)C)C(C)C | 3.71% [4.25 µM] (active)
44 | CCCCCCCCCCCCCCn1cc(C2=C(c3coc4ccc(OC)cc34)C(=O)NC2=O)c2ccccc21 | 104% (inactive)
45 | COc1ccc(C(Cn2ccnc2)Sc2ccc(Cl)c(Cl)c2)cc1 (configuration not stated) | 63% (inactive)
46 | Cc1c(Cl)cccc1NC(=O)c1sc2nc3c(cc2c1N)C(=O)CCC3 | 48.6% (inactive)
47 | COc1ccc(/C(C)=C(\c2ccc(Cl)cc2)c2ccc(OCCN3CCCCCC3)cc2)cc1 | 16.1% (inactive)
48 | CN(C)C(=S)SCN1C(=O)c2ccc([N+](=O)[O-])cc2S1(=O)=O | 88.4% (inactive)
49 | COc1ccc2nccc(Cl)c2c1 | 100% (inactive)
50 | C#Cc1cc(C(=O)Nc2ccc(CNCCN3CCOCC3)c(C(F)(F)F)c2)ccc1C | 82.8% (inactive)
51 | CC(Br)C(Br)c1cc2c(cc1Br)OCO2 (configuration not stated) | 96.8% (inactive)
52 | COc1ccc(NC(=O)c2nc(-c3cc(OC)c(OC)c(OC)c3)n(-c3cccc4ccccc34)n2)cc1OC | 46.4% (inactive)
53 | COc1ccc(OC)c(NC=O)c1 | 97% (inactive)
54 | COc1ccc(-c2cc3cnc4ccccc4c3oc2=O)cc1 | 99.8% (inactive)
55 | CCC(C)Nc1ccc(NC(C)CC)cc1 (configuration not stated) | 8.07% (active)
56 | Cc1ccc2nc(NC(=O)CSC(=S)N3CCN(c4ccccc4)CC3)sc2c1 | 101% (inactive)
57 | N#Cc1c(-c2cccs2)cc(-c2cnccn2)nc1SCC(=O)NNC(=S)Nc1ccc(F)cc1 | 122% (inactive)
